Screening data deposited in PubChem BioAssay by several laboratories.
Mtb FBA inh: Mtb fructose-bisphosphate aldolase inhibition; AID 588726; inhibition, % at 1 µM; purified M. tuberculosis FBA, fluorescence read-out; hit rate 2.3% among 360,000; in the data active = inhibition above about 27%;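 note: 0% = vehicle and 100% = reference inhibitor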
Target sequence (P9WQA3 whole entry, looked up): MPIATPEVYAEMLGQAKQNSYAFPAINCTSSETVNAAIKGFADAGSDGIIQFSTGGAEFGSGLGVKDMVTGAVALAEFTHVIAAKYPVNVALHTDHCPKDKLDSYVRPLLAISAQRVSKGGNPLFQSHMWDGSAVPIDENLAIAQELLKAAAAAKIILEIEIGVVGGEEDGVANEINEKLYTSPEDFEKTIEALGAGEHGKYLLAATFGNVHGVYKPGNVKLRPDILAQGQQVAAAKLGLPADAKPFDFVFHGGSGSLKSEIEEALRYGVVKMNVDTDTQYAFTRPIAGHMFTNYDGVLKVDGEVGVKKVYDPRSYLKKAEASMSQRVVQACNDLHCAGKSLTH
BioA inh: blocks M. tuberculosis BioA enzyme activity | purified M. tuberculosis BioA enzyme, plate reader | inhibition, % at 9.99 µM | hit rate 0.096% among 360,000 | AID 602481; in the data active = inhibition above about 40%
Vc quorum ag: inducers of Vibrio cholerae quorum light production without autoinducers | V. cholerae BH1578 lux reporter, luminescence, 6 h | activation, % at 18.7 µM | hit rate 0.16% among 350,000; in the data active = activation mostly above about 9.7%, no sharp cut-off
GDH-TPI inh: counter-screen for M. tuberculosis FBA inhibitors: GDH-TPI coupled enzymes. AID 588335. GDH-TPI coupled enzyme counterscreen, NADH absorbance. hit rate 1.2% among 360,000. inhibition, % at 4.8 µM; in the data active = inhibition above about 30%;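 note: 0% = DMSO wells and 100% = wells lacking the enzyme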
The depositor's hits bear a star; i = inactive; x = not tested or not shown; + = active, no number. Rows were chosen to be rich in hits. Some 3% of all compounds tested hit in one or more screens of this group.

SMILES	Mtb FBA inh	BioA inh	Vc quorum ag	GDH-TPI inh
CSc1nc(-c2ccc(Cl)cc2)nc(N)c1C#N	0	0	0	-3
CCC(CC)C(=O)Nc1ccc(-c2cn3cccnc3n2)cc1	+	2	i	25
Cc1nc2scc(-c3cccs3)c2c(=O)[nH]1	7	-1	0	-1
CCN(CC)CCCN(Cc1cc2cc3c(cc2[nH]c1=O)OCO3)C(=O)Nc1ccccc1OC	12	x	1	32*
O=C(CC1S/C(=N/N=C/c2cccs2)NC1=O)Nc1ccc(Cl)cc1 (centres undefined)	-3	-1	0	31*
COC(=O)c1sc(Nc2ccccc2)nc1C	5	2	i	32*
CCOc1cc(/C=N/N=C(/N)c2nonc2N)cc(Br)c1OCc1ccc(Cl)cc1	1	x	i	32*
O=C(O)COc1ccccc1/C=N/NC(=O)c1ccc(F)cc1	-1	0	0	46*
COC(=O)c1cc(=O)nc2sc(-c3ccc(F)cc3)nn12	7	-1	i	1
CCOC(=O)c1sc(NC(=O)c2ccco2)nc1-c1ccccc1	1	-1	0	35*
CCC(=O)N[C@H]1CC[C@@H](CC(=O)NCC2CCCCC2)O[C@H]1CO	x	2	x	x
Nc1nc2nc(-c3cccs3)cc(C(F)(F)F)n2n1	+	x	1	9
Cn1c(=O)c2c(nc(N/N=C/c3cccs3)n2C)n(C)c1=O	-6	-1	-1	25
COc1cc(-c2nc3ccc(C)cn3c2NCc2ccccc2)ccc1SC1CCCCC1	39*	-1	-19	12
CCc1nc(Nc2cccc(O)c2)c2oc3ccccc3c2n1	4	x	-1	31*
CN(C)CCCNC(=O)/C(=C\c1ccc(-c2ccc(Br)cc2)o1)NC(=O)c1ccccc1	4	3	i	25
C[C@H](O)C#Cc1ccc2c(c1)O[C@@H](CN(C)C(=O)C1CCC1)[C@H](C)CN([C@@H](C)CO)S2(=O)=O	x	2	x	x
Cc1ccc2nc3c(cc(C(=O)NCC4CCCO4)c(=N)n3CCCOC(C)C)c(=O)n2c1 (centres undefined)	+	0	-1	-8
C[C@@H]1CN([C@H](C)CO)C(=O)Cc2cc(NC(=O)Nc3ccccc3)ccc2O[C@@H]1CN(C)C(=O)Nc1ccc(F)cc1	x	21	x	x
Cc1ccc(C(=O)N/C(=C/c2ccc(-c3cccc([N+](=O)[O-])c3)o2)C(=O)NC(C)C)cc1	-3	x	0	49*
CC(=O)N1[C@H](C(=O)NCC2CC2)[C@@H](CO)[C@@H]2Cn3c(ccc(-c4ccccc4F)c3=O)[C@@H]21	x	0	x	x
C[C@H](CO)N1C[C@H](C)[C@H](CN(C)S(=O)(=O)c2ccc(Cl)cc2)OCCCC[C@H](C)Oc2ccc(NS(=O)(=O)c3cn(C)cn3)cc2C1=O	x	3	x	x
CC(C)NC(=S)N/N=C/c1cccs1	-5	-2	0	38*
Cc1cc(-c2ccc(C(=O)O)s2)cnc1N	+	x	0	17
Cc1ccc(-c2cc(C(=O)O)c3ccccc3n2)s1	+	0	i	15
SMILES	Mtb FBA inh	BioA inh	Vc quorum ag	GDH-TPI inh
C[C@H](CO)N1C[C@H](C)[C@H](CN(C)Cc2ccncc2)Oc2ccc(NC(=O)Cc3ccccc3)cc2C1=O	x	1	x	x
CCOC(=O)c1[nH]c2ccc(OC)cc2c1C	24	x	1	7
Cc1cccn2c(=O)c3cc(C(=O)NCCN4CCOCC4)c(=N)n(CCN4CCOCC4)c3nc12	151*	1	0	11
CCSc1nc2c(c(=O)[nH]1)C(c1ccccn1)C1=C(CC(C)(C)CC1=O)N2 (centres undefined)	124*	1	3	12
O=C(C[C@@H]1C[C@@H]2c3cc(NC(=O)CC4CC4)ccc3O[C@@H]2[C@H](CO)O1)NCCc1ccccc1	x	-1	x	x
O=C1c2ccccc2NC(c2ccccc2)N1c1ccc(O)cc1 (centres undefined)	4	1	i	1
C[C@H]1CN([C@@H](C)CO)C(=O)c2cccc(NS(=O)(=O)c3cn(C)cn3)c2O[C@H]1CN(C)Cc1ccc(-c2ccccc2)cc1	x	-3	x	x
COc1cccc(-c2ccc3n(c2=O)C[C@H]2[C@H](CO)[C@@H](C(=O)N(C)C)N(C(=O)C4CCCC4)[C@@H]32)c1	x	0	x	x
CC(=O)Nc1cc(-c2cccc(NS(C)(=O)=O)c2)cn2c(-c3ccccc3)cnc12	9	2	i	-2
S=C(NCc1ccccc1)N/N=C/c1cccs1	17	0	i	34*
CC=Cc1ccc2n(c1=O)C[C@H]1[C@H](CO)[C@@H](C(=O)N3CCC(Cc4ccccc4)CC3)N(C)[C@@H]21 (mixture of isomers)	x	2	x	x
COc1ccc(S(=O)(=O)Nc2cccc3c2O[C@@H](CN(C)C(=O)Nc2ccc4c(c2)OCO4)[C@H](C)CN([C@@H](C)CO)C3=O)cc1	x	-1	x	x
Cc1nn(Cc2ccccc2)c(C)c1/C=N/NC(=O)c1ccccc1O	-1	x	0	36*
COc1cc(/C=N/NC(=O)CNC(=O)c2ccco2)ccc1O	4	0	0	9
COc1ccccc1/C=C/C=N/NC(=O)c1cccs1	0	2	0	45*
O=C(C[C@@H]1CC[C@H](NC(=O)Nc2ccc3c(c2)OCO3)[C@@H](CO)O1)NCc1ccc(Cl)cc1	x	-5	x	x
CCN(CC)c1ccc(/C=C2/C(=O)NC(=O)N(CC3CCCO3)C2=O)cc1 (centres undefined)	-1	-9	-1	40*
O=C(O)c1ccc(/C=C2\SC(=S)N(Nc3ccccc3)C2=O)cc1	-1	-2	0	34*
CCCCS/C(N)=N/N=C/c1cc(C)ccc1O	2	x	i	41*
O=C(O)c1ccc(/C=N/NC(=O)c2cc3c(ccc4ccccc43)o2)cc1	-2	-1	0	57*
COc1ccc(-c2coc3cc(OC)ccc3c2=O)cc1	7	0	0	17
CCCN(C)C[C@H]1Oc2ncc(-c3cccnc3)cc2C(=O)N([C@@H](C)CO)C[C@H]1C	x	-2	x	x
COc1cccc(S(=O)(=O)N[C@H]2CC[C@H](CCn3cc(-c4ccccc4OC)nn3)O[C@@H]2CO)c1	x	4	x	x
Cc1cc2nc(-c3ccc[nH]c3=O)n(Cc3cccc(F)c3)c2cc1C	149*	-1	0	23
COc1ccc2cc3cc(C(=O)NCc4ccc5c(c4)OCO5)oc3nc2c1	19	0	i	37*
SMILES	Mtb FBA inh	BioA inh	Vc quorum ag	GDH-TPI inh
Cc1c(C(=O)C(=O)N2CCN(C)CC2)c2ccccc2n1C	-2	0	0	24
C[C@H](CO)N1C[C@H](C)[C@H](CN(C)S(=O)(=O)c2ccc(Cl)cc2)OCCCC[C@H](C)Oc2ccc(NC(=O)C3CCCCC3)cc2C1=O	x	-1	x	x
CCOc1ccc2cc(S(=O)(=O)N3CCOCC3)ccc2c1	10	1	74*	-16
Cc1noc(C)c1NC(=O)N(C)C[C@H]1Oc2ccc(NS(=O)(=O)c3ccc(F)cc3)cc2CC(=O)N([C@@H](C)CO)C[C@H]1C	x	-1	x	x
CO[C@H](CN(C)Cc1cc(F)ccc1F)[C@@H](C)CN([C@@H](C)CO)S(=O)(=O)c1ccc(F)cc1	x	-4	x	x
COc1cccc(/C=C2\SC(=O)N(CCC(=O)N3CCC(C(=O)O)CC3)C2=O)c1	-1	-1	-5	46*
Nc1nc(N)c2c(ccc3nccc32)[nH]1	114*	0	-6	21
COc1ccc(-c2ccnc3ncnn23)cc1	+	x	i	13
